Data: the supplement of paper PMC10849652
Targets with a hit are over-represented here; the source holds about 7,900 in all. About 0.6% of all pairs of compound and target were hits.

Compound: C1CN(CCC1(CC2=CC=C(C=C2)Cl)N)C3=NC=NC4=C3C=CN4
Assay: log2 fold change, soluble protein after heating vs DMSO (PISA); higher = thermal stabilisation; K562 cells, 10 uM, 30 min; active = over 0.2 and 3.5 SD of the protein, either way, in both replicates (recomputed)
Outline: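 K562 cells at 2×10^6 cells/mL were treated with 10 μM compound for 30 min. Aliquots were heated for 3 min across 48°C-58°C, pooled, and extracted in PBS with 0.5% NP-40 at 4°C; soluble protein was the supernatant after 21,000xg for 90 min. Soluble protein was quantified by TMTpro 16plex LC-MS/MS with channel sums equalised, and reported as log2 fold change in thermal stability against DMSO controls, with values from duplicates.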

Chain of UniProt Q8NHZ8 (Q8NHZ8 whole entry, looked up): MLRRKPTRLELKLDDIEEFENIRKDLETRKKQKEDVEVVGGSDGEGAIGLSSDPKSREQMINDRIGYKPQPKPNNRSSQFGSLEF
Chain of UniProt Q8N4Q1 (Q8N4Q1 whole entry, looked up): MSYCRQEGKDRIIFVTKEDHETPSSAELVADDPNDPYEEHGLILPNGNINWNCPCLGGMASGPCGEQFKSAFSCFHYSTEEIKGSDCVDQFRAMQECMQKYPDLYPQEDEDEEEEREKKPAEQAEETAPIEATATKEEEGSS
Chain of UniProt P19397 (P19397 whole entry, looked up): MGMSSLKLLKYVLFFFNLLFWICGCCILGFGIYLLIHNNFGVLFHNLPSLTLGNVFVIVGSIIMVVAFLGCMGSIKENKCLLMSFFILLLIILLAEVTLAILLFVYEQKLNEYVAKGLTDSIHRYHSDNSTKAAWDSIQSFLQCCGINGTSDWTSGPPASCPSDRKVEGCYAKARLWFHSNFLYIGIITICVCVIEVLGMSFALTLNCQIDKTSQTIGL
Chain of UniProt Q16740 (Q16740 whole entry, looked up): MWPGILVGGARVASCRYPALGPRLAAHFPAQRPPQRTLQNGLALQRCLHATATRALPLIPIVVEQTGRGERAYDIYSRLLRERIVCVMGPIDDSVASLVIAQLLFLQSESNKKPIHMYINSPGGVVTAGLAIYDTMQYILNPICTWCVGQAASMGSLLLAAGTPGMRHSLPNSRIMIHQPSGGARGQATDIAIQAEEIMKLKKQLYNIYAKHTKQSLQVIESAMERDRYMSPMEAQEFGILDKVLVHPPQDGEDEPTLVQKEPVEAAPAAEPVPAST
Chain of UniProt P67870 (P67870 whole entry, looked up): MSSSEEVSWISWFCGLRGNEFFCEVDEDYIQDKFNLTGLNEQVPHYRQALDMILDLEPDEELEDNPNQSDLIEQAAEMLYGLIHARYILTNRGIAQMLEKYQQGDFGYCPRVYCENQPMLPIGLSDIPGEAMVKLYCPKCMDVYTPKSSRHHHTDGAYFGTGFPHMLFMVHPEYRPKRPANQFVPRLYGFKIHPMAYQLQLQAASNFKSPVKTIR
Chain of UniProt P46108 (P46108 whole entry, looked up): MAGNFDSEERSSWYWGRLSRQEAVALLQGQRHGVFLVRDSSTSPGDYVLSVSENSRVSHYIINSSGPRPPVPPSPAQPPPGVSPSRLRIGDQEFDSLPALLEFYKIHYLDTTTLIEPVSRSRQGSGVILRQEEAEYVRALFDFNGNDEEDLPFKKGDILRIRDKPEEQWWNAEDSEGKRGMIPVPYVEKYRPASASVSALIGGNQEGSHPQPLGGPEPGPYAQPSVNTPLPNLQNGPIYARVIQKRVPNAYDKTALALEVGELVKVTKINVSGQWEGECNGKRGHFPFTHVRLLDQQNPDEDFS
Chain of UniProt Q8N1A6 (Q8N1A6 whole entry, looked up): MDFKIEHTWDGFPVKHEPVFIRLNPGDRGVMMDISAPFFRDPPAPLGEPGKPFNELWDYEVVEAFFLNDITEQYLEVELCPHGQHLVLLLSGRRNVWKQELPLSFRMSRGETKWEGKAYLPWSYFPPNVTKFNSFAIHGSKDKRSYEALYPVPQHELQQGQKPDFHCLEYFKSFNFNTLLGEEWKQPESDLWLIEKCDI
Chain of UniProt P27708 (P27708 whole entry, looked up): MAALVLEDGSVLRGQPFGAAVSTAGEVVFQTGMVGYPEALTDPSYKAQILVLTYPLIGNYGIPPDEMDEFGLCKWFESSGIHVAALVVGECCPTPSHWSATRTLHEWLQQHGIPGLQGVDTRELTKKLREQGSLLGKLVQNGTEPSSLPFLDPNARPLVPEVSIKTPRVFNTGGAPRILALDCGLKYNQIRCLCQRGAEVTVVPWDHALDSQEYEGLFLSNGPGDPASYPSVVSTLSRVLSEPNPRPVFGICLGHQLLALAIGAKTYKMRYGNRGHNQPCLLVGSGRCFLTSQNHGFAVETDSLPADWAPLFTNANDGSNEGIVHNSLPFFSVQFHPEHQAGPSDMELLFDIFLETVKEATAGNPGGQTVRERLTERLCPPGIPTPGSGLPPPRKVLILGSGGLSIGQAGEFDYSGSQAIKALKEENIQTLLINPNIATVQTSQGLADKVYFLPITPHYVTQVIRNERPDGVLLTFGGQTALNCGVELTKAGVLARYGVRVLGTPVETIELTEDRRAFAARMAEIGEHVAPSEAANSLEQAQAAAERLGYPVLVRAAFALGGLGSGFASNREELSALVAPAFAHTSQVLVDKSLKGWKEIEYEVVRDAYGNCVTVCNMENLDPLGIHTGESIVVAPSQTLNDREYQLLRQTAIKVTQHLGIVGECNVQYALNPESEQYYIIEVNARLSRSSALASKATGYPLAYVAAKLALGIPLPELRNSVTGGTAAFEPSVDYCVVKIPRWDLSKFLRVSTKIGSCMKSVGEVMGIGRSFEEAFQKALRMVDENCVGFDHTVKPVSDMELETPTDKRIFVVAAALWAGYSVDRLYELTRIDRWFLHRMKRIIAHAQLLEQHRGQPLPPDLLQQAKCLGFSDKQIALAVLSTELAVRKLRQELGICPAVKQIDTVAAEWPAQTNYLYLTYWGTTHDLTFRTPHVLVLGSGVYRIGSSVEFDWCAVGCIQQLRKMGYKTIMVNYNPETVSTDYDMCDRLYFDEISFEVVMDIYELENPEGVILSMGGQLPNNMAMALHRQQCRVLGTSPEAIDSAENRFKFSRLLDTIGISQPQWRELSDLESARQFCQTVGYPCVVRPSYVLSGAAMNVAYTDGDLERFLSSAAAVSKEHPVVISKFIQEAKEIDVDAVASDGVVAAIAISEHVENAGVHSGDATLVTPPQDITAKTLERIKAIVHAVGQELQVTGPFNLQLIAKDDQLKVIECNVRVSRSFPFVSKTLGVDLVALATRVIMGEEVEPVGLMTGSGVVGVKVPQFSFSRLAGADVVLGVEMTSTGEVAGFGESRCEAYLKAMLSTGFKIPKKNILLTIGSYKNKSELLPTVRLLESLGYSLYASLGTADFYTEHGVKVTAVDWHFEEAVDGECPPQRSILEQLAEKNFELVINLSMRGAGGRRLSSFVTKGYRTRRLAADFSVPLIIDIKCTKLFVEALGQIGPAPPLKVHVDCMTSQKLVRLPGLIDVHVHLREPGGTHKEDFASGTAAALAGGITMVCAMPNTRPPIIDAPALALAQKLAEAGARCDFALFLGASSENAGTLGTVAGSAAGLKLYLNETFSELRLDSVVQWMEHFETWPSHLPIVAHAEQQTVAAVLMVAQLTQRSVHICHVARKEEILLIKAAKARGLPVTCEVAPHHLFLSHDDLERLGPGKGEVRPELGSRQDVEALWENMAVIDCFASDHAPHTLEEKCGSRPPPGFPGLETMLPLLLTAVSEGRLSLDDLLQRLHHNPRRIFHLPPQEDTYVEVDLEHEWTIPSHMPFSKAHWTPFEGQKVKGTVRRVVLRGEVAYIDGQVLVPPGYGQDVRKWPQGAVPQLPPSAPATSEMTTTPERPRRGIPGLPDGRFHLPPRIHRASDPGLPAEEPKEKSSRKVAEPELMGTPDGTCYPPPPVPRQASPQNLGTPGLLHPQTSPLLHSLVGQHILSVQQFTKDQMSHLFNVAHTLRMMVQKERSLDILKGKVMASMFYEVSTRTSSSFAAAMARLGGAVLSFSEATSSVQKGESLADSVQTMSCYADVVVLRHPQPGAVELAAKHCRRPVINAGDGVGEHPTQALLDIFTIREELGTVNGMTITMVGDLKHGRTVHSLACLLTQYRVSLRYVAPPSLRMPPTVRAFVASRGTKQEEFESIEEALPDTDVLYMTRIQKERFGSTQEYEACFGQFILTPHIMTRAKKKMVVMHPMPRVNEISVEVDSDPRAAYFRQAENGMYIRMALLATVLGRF
Chain of UniProt P46109 (P46109 whole entry, looked up): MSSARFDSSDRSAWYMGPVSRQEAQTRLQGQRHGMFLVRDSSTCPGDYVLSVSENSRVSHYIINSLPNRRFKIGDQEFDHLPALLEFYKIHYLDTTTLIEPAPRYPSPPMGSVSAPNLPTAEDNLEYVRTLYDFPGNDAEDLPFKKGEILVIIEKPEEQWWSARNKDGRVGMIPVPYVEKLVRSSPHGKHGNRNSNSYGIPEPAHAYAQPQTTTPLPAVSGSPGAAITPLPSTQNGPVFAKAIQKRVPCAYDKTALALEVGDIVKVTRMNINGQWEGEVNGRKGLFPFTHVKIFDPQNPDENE
Chain of UniProt P51790 (P51790 whole entry, looked up): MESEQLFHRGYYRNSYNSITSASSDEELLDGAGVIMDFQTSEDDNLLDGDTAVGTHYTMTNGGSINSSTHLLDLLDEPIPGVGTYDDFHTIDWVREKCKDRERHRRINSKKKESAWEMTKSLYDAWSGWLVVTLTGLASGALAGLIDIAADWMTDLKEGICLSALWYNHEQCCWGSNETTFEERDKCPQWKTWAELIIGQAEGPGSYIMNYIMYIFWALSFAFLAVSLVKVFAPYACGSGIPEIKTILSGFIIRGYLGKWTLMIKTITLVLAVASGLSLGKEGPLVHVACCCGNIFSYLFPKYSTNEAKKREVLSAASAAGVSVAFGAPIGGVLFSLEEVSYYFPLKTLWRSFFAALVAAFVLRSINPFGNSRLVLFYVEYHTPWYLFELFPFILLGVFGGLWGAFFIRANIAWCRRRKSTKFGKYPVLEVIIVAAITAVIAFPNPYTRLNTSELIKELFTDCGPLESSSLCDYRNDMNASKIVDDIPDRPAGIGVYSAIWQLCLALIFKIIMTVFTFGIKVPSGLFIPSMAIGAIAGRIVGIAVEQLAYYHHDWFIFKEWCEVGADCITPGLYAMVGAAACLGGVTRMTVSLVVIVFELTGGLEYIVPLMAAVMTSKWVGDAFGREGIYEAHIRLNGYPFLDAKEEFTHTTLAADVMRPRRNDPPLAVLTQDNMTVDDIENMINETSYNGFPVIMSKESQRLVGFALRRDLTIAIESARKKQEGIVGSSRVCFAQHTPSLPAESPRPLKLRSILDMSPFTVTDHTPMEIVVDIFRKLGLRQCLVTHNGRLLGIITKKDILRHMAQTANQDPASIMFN
Chain of UniProt Q13901 (Q13901 whole entry, looked up): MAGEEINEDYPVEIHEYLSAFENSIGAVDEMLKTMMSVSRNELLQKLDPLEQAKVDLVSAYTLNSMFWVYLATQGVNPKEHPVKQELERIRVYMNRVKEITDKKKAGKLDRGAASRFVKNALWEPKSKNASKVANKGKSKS

log2 fold change, inactive:
CDC37L1 (UniProt Q7L3B6) 0.357
CCNB1 (UniProt P14635) -0.018
CIT isoform 4 (UniProt O14578) 0.021
CALCOCO2 isoform 4 (UniProt Q13137) -0.052
CLCN3 isoform 2 (UniProt P51790) 0.033
CHCHD2 (UniProt Q9Y6H1) -0.001
CCNH (UniProt P51946) -0.015
CRK (UniProt P46108) 0.001
CHCHD1 (UniProt Q96BP2) -0.091
CALB1 (UniProt P05937) -0.026
CDK6 (UniProt Q00534) -0.034
COASY isoform 2 (UniProt Q13057) 0.092
CHD3 isoform 3 (UniProt Q12873) -0.093
CHCHD4 isoform 2 (UniProt Q8N4Q1) 0.177
CASP3 (UniProt P42574) 0.093
CSNK2B (UniProt P67870) -0.023
CSTF3 (UniProt Q12996) -0.027
C4orf33 (UniProt Q8N1A6) 0.06
COCH (UniProt O43405) -0.101
CD53 (UniProt P19397) -0.007
CD55 isoform 7 (UniProt P08174) 0.008
CLASP2 isoform 3 (UniProt O75122) 0.041
CDC26 (UniProt Q8NHZ8) -0.022
CRTC2 (UniProt Q53ET0) 0.08
C1D (UniProt Q13901) -0.1
COA6 isoform 2 (UniProt Q5JTJ3) 0.02
CRKL (UniProt P46109) 0.026
CPT1A (UniProt P50416) 0.076
CCAR2 isoform 2 (UniProt Q8N163) 0.007
CIR1 (UniProt Q86X95) 0.002
CTBS (UniProt Q01459) 0.048
CLUH, A0A494C0R8 0.05
CAD (UniProt P27708) 0.046
CLPP (UniProt Q16740) 0.022
CD63 (UniProt P08962) 0.034
COPS4 (UniProt Q9BT78) -0.002
